Several values for one entry are separate records, joined by “and”; a condition that tells them apart may be missing. Equal entries are not always repeated. In all, about 5,500 compounds went through this assay and about 2,000 (36%) were called active. Inconclusive results (about 18%) are left out. No stated cut-off is given here; in the data, active means normalized growth mostly below about 0.91 (no sharp cut-off); inconclusive means no clear call, values can overlap the other calls; inactive means mostly above about 0.92. The list shows a part of the results.
Test: chemical genetic growth profiling, strain panel (AID 1159580);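 further: tested at 20 µM; growth read once vehicle control cultures reached saturation at 30 °C; 1 = growth at the plate median or of vehicle wells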
Conditions: S. cerevisiae deletion strains, growth OD

Measured: normalized growth

COc1cc([C@@H]2c3cc4c(cc3[C@H](OC(C)=O)[C@H]3COC(=O)[C@@H]23)OCO4)cc(OC)c1OC
inactive: locus YAL021C, strain ccr4, stronger effect = lower value 1.01 | locus YAL026C, strain drs2, stronger effect = lower value 0.991 | locus YAL030W, strain snc1, stronger effect = lower value 1.01 | locus YBL061C, strain skt5, stronger effect = lower value 1.01 | locus YBR009C, strain hhf1, stronger effect = lower value 0.996 | locus YBR021W, strain FUR4, stronger effect = lower value 1.01 | locus YBR023C, strain chs3, stronger effect = lower value 1.01 | locus YBR171W, strain sec66, stronger effect = lower value 1 | locus YBR229C, strain ROT2, stronger effect = lower value 1.01 | locus YBR231C, strain swc5, stronger effect = lower value 1.01 | locus YBR279W, strain paf1, stronger effect = lower value 1 | locus YCL011C, strain gbp2, stronger effect = lower value 1 | locus YCL016C, strain dcc1, stronger effect = lower value 1 | locus YCL029C, strain bik1, stronger effect = lower value 1.01 | locus YCL069W, strain vba3, stronger effect = lower value 1 | locus YCR088W, strain abp1, stronger effect = lower value 0.982 | locus YDL005C, strain med2, stronger effect = lower value 1 | locus YDL035C, strain GPR1, stronger effect = lower value 1.02 | locus YDL040C, strain nat1, stronger effect = lower value 1 | locus YDL074C, strain BRE1, stronger effect = lower value 1.02 | locus YDL101C, strain DUN1, stronger effect = lower value 1.01 | locus YDL185W, strain tfp1, stronger effect = lower value 1.03 | locus YDL192W, strain arf1, stronger effect = lower value 1.04 | locus YDR001C, strain nth1, stronger effect = lower value 0.99 | locus YDR069C, strain doa4, stronger effect = lower value 1.01 | locus YDR101C, strain arx1, stronger effect = lower value 1.01 | locus YDR137W, strain rgp1, stronger effect = lower value 1.03 | locus YDR150W, strain NUM1, stronger effect = lower value 1.01 | locus YDR159W, strain sac3, stronger effect = lower value 1.01 | locus YDR162C, strain NBP2, stronger effect = lower value 1.01 | locus YDR195W, strain ref2 0.972 | locus YDR297W, strain sur2, stronger effect = lower value 1.01 | locus YDR318W, strain mcm21, stronger effect = lower value 1.02 | locus YDR334W, strain swr1, stronger effect = lower value 0.969 | locus YDR335W, strain msn5, stronger effect = lower value 1.01 | locus YDR388W, stronger effect = lower value 1.02 | locus YDR392W, strain spt3, stronger effect = lower value 0.998 | locus YDR502C, strain sam2, stronger effect = lower value 1.01 | locus YEL003W, strain gim4, stronger effect = lower value 0.998 | locus YEL037C, strain rad23, stronger effect = lower value 0.985 | locus YEL061C, strain CIN8 (second series), stronger effect = lower value 0.98 | locus YEL061C, strain CIN8, stronger effect = lower value 1.01 | locus YER015W, strain faa2, stronger effect = lower value 1.01 | locus YER016W, strain bim1, stronger effect = lower value 1.01 | locus YER110C, stronger effect = lower value 1.02 | locus YER111C, strain swi4, stronger effect = lower value 1.01 | locus YER155C, strain BEM2 (second series), stronger effect = lower value 1.01 | locus YER155C, strain BEM2, stronger effect = lower value 0.998 | locus YER167W, strain BCK2, stronger effect = lower value 1.02 | locus YFR010W, strain ubp6, stronger effect = lower value 0.98 | locus YGL078C, strain dbp3, stronger effect = lower value 1.03 | locus YGL086W, strain mad1, stronger effect = lower value 1.01 | locus YGL167C, strain pmr1, stronger effect = lower value 1 | locus YGL173C, strain kem1, stronger effect = lower value 1.01 | locus YGL227W, strain vid30, stronger effect = lower value 0.994 | locus YGL240W, strain doc1, stronger effect = lower value 1.01 | locus YGL248W, strain PDE1, stronger effect = lower value 1.01 | locus YGL253W, strain hxk2, stronger effect = lower value 1 | locus YGR078C, strain PAC10, stronger effect = lower value 1.02 | locus YGR135W, strain pre9, stronger effect = lower value 1.03 | locus YGR252W, strain gcn5, stronger effect = lower value 1.01 | locus YHR013C, strain ard1, stronger effect = lower value 1.01 | locus YHR027C, strain rpn1, stronger effect = lower value 0.993 | locus YHR030C, strain SLT2, stronger effect = lower value 1.01 and 0.979 | locus YHR079C, strain IRE1 (second series), stronger effect = lower value 1.03 | locus YHR079C, strain IRE1, stronger effect = lower value 0.985 | locus YHR094C, strain hxt1, stronger effect = lower value 1.03 | locus YHR129C, strain ARP1, stronger effect = lower value 1.01 | locus YHR142W, strain chs7, stronger effect = lower value 0.995 | locus YHR200W, strain rpn10, stronger effect = lower value 1.04 | locus YIL066C, strain RNR3, stronger effect = lower value 1.02 | locus YIL073C, strain SPO22, stronger effect = lower value 1.07 | locus YIL125W, strain kgd1, stronger effect = lower value 1.01 | locus YIR030C, strain dcg1, stronger effect = lower value 1.01 | locus YJL092W, strain hpr5, stronger effect = lower value 0.986 | locus YJL095W, strain BCK1 (second series), stronger effect = lower value 0.999 | locus YJL095W, strain BCK1, stronger effect = lower value 1.01 and 1.04 | locus YJL115W, strain asf1, stronger effect = lower value 0.993 | locus YJL129C, strain trk1, stronger effect = lower value 1.01 | locus YJL134W, strain LCB3, stronger effect = lower value 1.01 | locus YJL154C, strain vps35, stronger effect = lower value 0.978 | locus YJL164C, strain tpk1, stronger effect = lower value 1.01 | locus YJL166W, strain qcr8, stronger effect = lower value 1.02 | locus YJL168C, strain set2, stronger effect = lower value 1.02 | locus YJL187C, strain SWE1 (second series), stronger effect = lower value 1.02 | locus YJR043C, strain POL32, stronger effect = lower value 1.01 | locus YJR066W, strain TOR1, stronger effect = lower value 0.931 | locus YKL009W, strain mrt4, stronger effect = lower value 0.999 | locus YKL068W, stronger effect = lower value 1.01 | locus YKL085W, strain MDH1 (second series), stronger effect = lower value 1 | locus YKL085W, strain MDH1, stronger effect = lower value 1 | locus YKL160W, strain elf1, stronger effect = lower value 1.01 | locus YKL190W, strain CNB1, stronger effect = lower value 1.01 | locus YKR001C, strain vps1, stronger effect = lower value 1.03 | locus YKR026C, strain gcn3, stronger effect = lower value 0.997 | locus YKR091W, strain srl3, stronger effect = lower value 1 | locus YLL001W, strain dnm1, stronger effect = lower value 0.991 | locus YLL026W, stronger effect = lower value 1.01 | locus YLL041C, strain sdh2, stronger effect = lower value 0.997 | locus YLR027C, strain aat2, stronger effect = lower value 1 | locus YLR039C, strain RIC1, stronger effect = lower value 1.01 | locus YLR058C, strain SHM2, stronger effect = lower value 1.01 | locus YLR102C, strain apc9, stronger effect = lower value 1.03 | locus YLR113W, strain HOG1, stronger effect = lower value 1.08 | locus YLR221C, strain rsa3, stronger effect = lower value 1.01 | locus YLR258W, strain gsy2, stronger effect = lower value 1.01 | locus YLR262C, strain YPT6 (second series), stronger effect = lower value 0.956 | locus YLR262C, strain YPT6, stronger effect = lower value 1.07 | locus YLR268W, strain sec22, stronger effect = lower value 1.01 | locus YLR320W, strain mms22, stronger effect = lower value 1.01 | locus YLR330W, strain CHS5, stronger effect = lower value 1.01 | locus YLR342W, strain FKS1 (second series), stronger effect = lower value 1.02 | locus YLR342W, strain FKS1, stronger effect = lower value 1 | locus YLR357W, strain rsc2, stronger effect = lower value 0.973 | locus YLR370C, strain arc18, stronger effect = lower value 1.02 | locus YLR371W, strain rom2, stronger effect = lower value 1.02 | locus YLR384C, strain iki3, stronger effect = lower value 0.994 | locus YLR418C, strain cdc73, stronger effect = lower value 1.03 | locus YML016C, strain PPZ1, stronger effect = lower value 1.01 | locus YML032C, strain rad52, stronger effect = lower value 1.02 | locus YML120C, strain ndi1, stronger effect = lower value 1.01 | locus YML124C, strain tub3, stronger effect = lower value 1.02 | locus YMR058W, strain fet3, stronger effect = lower value 1 | locus YMR078C, strain ctf18, stronger effect = lower value 1.05 | locus YMR125W, strain sto1, stronger effect = lower value 0.986 | locus YMR129W, stronger effect = lower value 1 | locus YMR205C, strain PFK2, stronger effect = lower value 0.995 | locus YMR223W, strain ubp8, stronger effect = lower value 1.03 | locus YMR231W, strain pep5, stronger effect = lower value 1 | locus YMR263W, strain SAP30, stronger effect = lower value 1.01 | locus YMR307W, strain GAS1, stronger effect = lower value 1.04 | locus YNL067W, strain RPL9B, stronger effect = lower value 1.02 | locus YNL071W, strain lat1, stronger effect = lower value 0.991 | locus YNL183C, strain NPR1, stronger effect = lower value 0.972 | locus YNL209W, strain ssb2, stronger effect = lower value 0.989 | locus YNL233W, strain BNI4, stronger effect = lower value 1.01 | locus YNL248C, strain rpa49, stronger effect = lower value 0.961 | locus YNL250W, strain rad50, stronger effect = lower value 1.03 | locus YNL271C, strain bni1, stronger effect = lower value 1.02 | locus YNL298W, strain CLA4, stronger effect = lower value 1.02 | locus YNL307C, strain MCK1, stronger effect = lower value 1.02 | locus YNL322C, strain KRE1 (second series), stronger effect = lower value 1 | locus YNL322C, strain KRE1, stronger effect = lower value 1.01 | locus YNR049C, strain mso1, stronger effect = lower value 0.993 | locus YNR052C, strain pop2, stronger effect = lower value 1.03 | locus YOL006C, strain TOP1, stronger effect = lower value 1.07 | locus YOL012C, strain htz1 0.847 | locus YOL147C, strain pex11, stronger effect = lower value 1.01 | locus YOR001W, strain rrp6, stronger effect = lower value 0.987 | locus YOR061W, strain CKA2, stronger effect = lower value 1.01 | locus YOR069W, strain VPS5, stronger effect = lower value 1.01 | locus YOR070C, strain gyp1, stronger effect = lower value 1.01 | locus YOR080W, strain dia2, stronger effect = lower value 1 | locus YOR083W, strain WHI5, stronger effect = lower value 1.01 | locus YOR106W, strain vam3, stronger effect = lower value 1 | locus YOR136W, strain idh2, stronger effect = lower value 1.02 | locus YOR144C, strain elg1, stronger effect = lower value 1.01 | locus YOR184W, strain ser1, stronger effect = lower value 1.03 | locus YOR231W, strain MKK1, stronger effect = lower value 0.986 | locus YOR265W, strain rbl2, stronger effect = lower value 1 | locus YOR270C, strain vph1, stronger effect = lower value 0.847 | locus YOR290C, strain snf2, stronger effect = lower value 1.01 | locus YOR316C, strain cot1, stronger effect = lower value 1.01 | locus YPL051W, strain arl3, stronger effect = lower value 1.03 | locus YPL078C, strain atp4, stronger effect = lower value 0.978 | locus YPL106C, strain sse1, stronger effect = lower value 1.01 | locus YPL240C, strain hsp82, stronger effect = lower value 0.993 | locus YPL241C, strain CIN2, stronger effect = lower value 1.02 | locus YPL256C, strain CLN2, stronger effect = lower value 1 | locus YPR119W, strain clb2, stronger effect = lower value 1.04 | locus YPR141C, strain kar3, stronger effect = lower value 1.03 | locus YPR163C, strain tif3, stronger effect = lower value 1.03 | locus YPR167C, strain met16, stronger effect = lower value 1.01 | strain wtn01, stronger effect = lower value 1.03
